The text below walks through data of PubChem BioAssay (NCATS).

Calls of active or inactive are those of the source. The call rests on the fitted dose curve. Starred links: 1 amine or outer side, 2 acyl side, 3 side chain; linkers in the order of their positions; H or OH if unused. Positions of bridges follow the written chain, without caps; N, C: chain ends. Non-standard residues stand in square brackets, D forms with d. Residues, ends and D or L forms follow the SMILES beside them. ξ: configuration not given here. *: point of attachment. ΔAla(3-NHCONH2) = NC(=O)NC=C(N)C(=O)O; X1 = NC1=NCCC(C(N[*:1])C(=O)[*:2])N1; ξβ3hOrn = NCCCC(N)CC(=O)*; Dap = NC[CH](N)C(=O)O

The conditions of the assay: Ebola virus entry assay, ratio channel readout.
On to `O=C(CCCN1CCC(O)(c2ccc(Cl)cc2)CC1)c1ccc(F)cc1`, for which the outcome was inactive.
In the case of `O=C(O)P(=O)(O)O` it was “inactive”; in that of `CCCCc1nc(Cl)c(CO)n1Cc1ccc(-c2ccccc2-c2nn[nH]n2)cc1`, “inactive”; in that of `Cc1cn[nH]c1`, “inactive”.
In the case of `CC(C)NCC(O)COc1cccc2[nH]ccc12` (configuration not stated) it was “inactive”; in that of `CC(C)c1nc(CN(C)C(=O)N[C@H](C(=O)N[C@@H](Cc2ccccc2)C[C@H](O)[C@H](Cc2ccccc2)NC(=O)OCc2cncs2)C(C)C)cs1`, “inactive”; in that of `CC1=C(C(=O)O)N2C(=O)[C@@H](NC(=O)[C@H](N)c3ccc(O)cc3)[C@H]2SC1`, “inactive”.
In the case of `O=C1CCc2ccc(OCCCCN3CCN(c4cccc(Cl)c4Cl)CC3)cc2N1`, the outcome was inactive.
To `CC(S)C(=O)NCC(=O)O` (configuration not stated) belongs “inactive”; to `CCCN(CCC)CCc1cccc2c1CC(=O)N2`, “inactive”.
For `NCC(CC(=O)O)c1ccc(Cl)cc1` (configuration not stated), the outcome was inactive.
To `Cc1ccccc1C(=O)Nc1ccc(C(=O)N2CCCC(O)c3cc(Cl)ccc32)c(C)c1` (configuration not stated) belongs “inactive”; to `NC(=O)OCC(COC(N)=O)c1ccccc1`, “inactive”; to `Cc1[nH]cnc1CN1CCc2c(c3ccccc3n2C)C1=O`, “inactive”.
In the case of `COc1ccccc1OCCNCC(O)COc1cccc2[nH]c3ccccc3c12` (configuration not stated) it was “inactive”; in that of `NC(=O)c1cn(Cc2c(F)cccc2F)nn1`, “inactive”.
Take `NCCCC(O)(P(=O)(O)O)P(=O)(O)O`: the outcome was inactive.
To `CN(CCOc1ccc(CC2SC(=O)NC2=O)cc1)c1ccccn1` (configuration not stated) belongs “inactive”; to `N[C@@H]1CONC1=O`, “inactive”; to `CCCC(CCC)C(=O)O`, “inactive”.
In the case of `CC(C)CC(N(C)C)C1(c2ccc(Cl)cc2)CCC1` (configuration not stated) it was “inactive”; in that of `NCCCC(N)CC(=O)NCC1NC(=O)C(CO)NC(=O)C(N)CNC(=O)C(C2CCN=C(N)N2)NC(=O)C(=CNC(N)=O)NC1=O` (stereo not drawn) (H-[Dap]S[Dap](ξβ3hOrn)[ΔAla(3-NHCONH2)][X1]; lactam 1-C; configuration not given here), “inactive”.
In the case of `C[C@]12CC[C@H]3[C@@H](CCC4=CC(=O)CC[C@@H]43)[C@@H]1CC[C@@H]2OC(=O)CCc1ccccc1` it was “inactive”; in that of `CCOC(=O)[C@H](CCc1ccccc1)N[C@@H](C)C(=O)N1[C@H](C(=O)O)C[C@@H]2CCC[C@@H]21`, “inactive”.
Regarding `CC[C@@H](CO)NC(=O)[C@@H]1C=C2c3cccc4c3c(cn4C)C[C@H]2N(C)C1`, the outcome was inactive.
In the case of `COc1ccc(OC)c(C(O)CNC(=O)CN)c1` (configuration not stated) it was “inactive”; in that of `O=C(O)CCCc1ccccc1`, “inactive”.
To `C[C@@H](O)[C@H]1C(=O)N2C(C(=O)O)=C(S[C@@H]3CN[C@H](C(=O)N(C)C)C3)[C@H](C)[C@H]12` belongs “inactive”; to `O=C1CCC(N2C(=O)c3ccccc3C2=O)C(=O)N1` (configuration not stated), “inactive”.
For `CC(C)(C(=O)O)c1ccc(C(O)CCCN2CCC(C(O)(c3ccccc3)c3ccccc3)CC2)cc1` (configuration not stated), the outcome was inactive.
In the case of `CNCCC(Oc1ccc(C(F)(F)F)cc1)c1ccccc1` (configuration not stated) it was “inactive”; in that of `CCN(CC)C(=S)SSC(=S)N(CC)CC`, “inactive”.
